Source: PubChem BioAssay (National Center for Advancing Translational Sciences (NCATS))
An excerpt weighted towards active compounds, which were near 2.9% of everything screened.
IDH1 R132H inh = blocks human mutant IDH1 R132H enzyme. O75874. IDH1-R132H enzyme, NADPH consumption, diaphorase/resazurin fluorescence. Potency, µM (top dose mostly 76.6 µM), most hits filed as inhibitors. 390,000 compounds, 0.093% hits; note: nearly all actives have a fitted effect of over 65% in size
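IDH1-R132H (0.5 ug/mL dispensed) in pH 7.5 Tris buffer was preincubated 30 min with compound, then given a substrate mix of 0.016 mM NADPH and 2 mM alpha-KG for 80 min at room temperature; remaining NADPH was read by diaphorase/resazurin fluorescence.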
D3 antag = blocks the human D3 dopamine receptor | P35462 | D3R cells, DiscoveRx beta-arrestin luminescence, antagonist mode; active compounds read low | max response, negative = inhibition, % | 360,000 compounds, 2.5% hits; in the data active = max response below about -50%; inconclusive = no clear call, values can overlap the other calls
Target sequence (P35462 whole entry, looked up): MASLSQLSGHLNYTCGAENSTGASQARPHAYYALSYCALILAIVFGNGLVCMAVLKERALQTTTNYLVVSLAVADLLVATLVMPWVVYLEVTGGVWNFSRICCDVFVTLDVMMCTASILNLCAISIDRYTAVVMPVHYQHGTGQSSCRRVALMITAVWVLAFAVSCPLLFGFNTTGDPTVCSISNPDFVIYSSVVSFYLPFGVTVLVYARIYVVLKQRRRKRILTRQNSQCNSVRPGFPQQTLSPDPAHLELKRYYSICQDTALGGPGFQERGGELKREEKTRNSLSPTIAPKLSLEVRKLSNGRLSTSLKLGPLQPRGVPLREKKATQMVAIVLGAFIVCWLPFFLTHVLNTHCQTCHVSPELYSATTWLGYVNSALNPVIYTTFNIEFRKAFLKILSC
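Cells plated overnight at 1500 cells/well, then exposed to library compounds with dopamine controls for 90 minutes at 37 degrees C. DiscoveRx reagent added for 30–60 minutes at room temperature; luminescence read, quantitative HTS format.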
a7 integrin act = activators of alpha7 integrin expression for muscular dystrophy | AID 624291 | Potency, µM (top dose mostly 38.3 µM), actives largely listed as activators | 350,000 compounds, 0.064% hits | alpha7betagal myoblasts, beta-gal FDG fluorescence, 48 h; note: nearly all actives have a fitted effect of over 60% in size
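Alpha7betagal+/- myoblasts (passage 13) were plated 16-24 hr, then exposed to compounds (1:260 dilution of DMSO stock) for 48 hours at 37C. After MPER lysis, β-galactosidase reporter activity was read as FDG fluorescence (ex 480/em 540) after 30 minutes.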
D3 ag = agonists of human D3 dopamine receptor; P35462; D3R DiscoveRx beta-arrestin cells, luminescence, 90 min; max activation, %; 410,000 compounds, 0.58% hits; AID 652048; in the data active = max activation above about 30%
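Agonist mode: compounds and dopamine controls were applied to plated cells for 90 min at 37 degrees C after an overnight attachment at 1500 cells/well. Luminescent read-out followed 30 - 60 minutes at room temperature with DiscoveRx detection reagent.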
B2AR arrestin = recruits beta-arrestin to the human beta2-adrenergic receptor. P07550. beta-arrestin recruitment to beta2AR, cell-based reporter. Potency, µM (doses to about 46.1 µM), most hits filed as activators. 330,000 compounds, 0.02% hits. AID 492947; note: nearly all actives have a fitted effect of over 65% in size
Numbers stand for hits; . = inactive; ? = inconclusive; / = no result shown. Unless noted, calls come from the whole dose curve; as a rule, active = well fitted curve in the direction sought with a large enough effect; inconclusive = small, poorly fitted or top-dose-only effect, or another doubt; inactive = no such curve, though single readings can be large; an effect the other way counts as inactive or inconclusive.

SMILES	IDH1 R132H inh	D3 antag	a7 integrin act	D3 ag	B2AR arrestin
Cc1ccccc1CS(=O)(=O)CCC(=O)NCCCN1CCN(c2ccccc2F)CC1	.	-60	.	.	.
Cc1ccc(S(=O)(=O)C2(C(=O)Nc3cccnc3)CC2)cc1	.	-63	.	.	.
CC(C)(C)OC(=O)N1CCC(c2c(C(=O)N3CCN(C(=O)c4ccco4)CC3)cnn2-c2ccccc2Cl)CC1	.	/	/	.	/
Oc1c(C(Nc2ccccn2)c2cccnc2)cc(Cl)c2cccnc12 (configuration not stated)	.	-121.2	.	.	.
Cc1ccc(-c2nnc(Nc3ccc(Br)cc3)c3ccccc23)cc1S(=O)(=O)N1CCN(C)CC1	.	/	/	.	/
CCN1CCN(CCCNC(=O)c2cc3sccc3n2CC)CC1	.	.	.	.	.
CCCS(=O)(=O)N1CCN(C(=O)COc2ccccc2)CC1	.	.	.	34	.
COc1ccc(S(=O)(=O)NCC(c2ccc(N(C)C)cc2)N2CCc3ccccc32)cc1F (configuration not stated)	.	/	/	.	/
O=C(CSc1nc2[nH]ncc2c(=O)[nH]1)NCc1ccccc1	.	-59.5	.	.	.
OC(COC(c1ccccc1)c1ccccc1)CN1CCN(c2ccccn2)CC1 (configuration not stated)	.	.	.	56	.
COc1ccc(CCNC[C@H](O)c2ccc(O)cc2)cc1OC	/	/	/	.	/
O=C(CCSCCc1ccccn1)Nc1ccc(Cl)cn1	.	-62	.	.	.
CCC(=O)Nc1nc2ccccc2n1CCN(C)C	.	-81	.	.	.
COc1ccc(-c2csc3ncnc(N4CCN(c5ccccc5[N+](=O)[O-])CC4)c23)cc1	.	.	10µM	.	.
COc1cc(Cl)cc(/C=N\NC(=O)c2ccc3c(c2)OCO3)c1O	.	.	.	.	/
CN(C)c1cccc(-c2cc(Nc3ccc(C(C)(C)C)cc3)ncn2)c1	/	-54.6	/	.	/
Cc1ccc(C(=O)c2c3ccccc3[n+]([O-])n2CCC(N)=O)cc1	.	.	.	.	.
CC(C)(CN1CCN(Cc2ccccc2)CC1)NS(=O)(=O)c1ccccc1	.	-51.9	.	.	.
CNS(=O)(=O)c1cccc(C(=O)NCC(c2cccs2)N(C)C)c1 (configuration not stated)	.	-72	.	.	.
Oc1ccc(Cl)cc1/C=N/c1nccs1	.	.	.	.	.
Cc1ccc(NC(=S)N(CCCN2CCCC(C)C2)Cc2ccco2)cc1C (configuration not stated)	.	-92	.	.	.
COc1ccc(NC(=O)CN2CCN(CC(=O)Nc3ccc(F)cc3)CC2)c(OC)c1	.	.	.	.	.
O=C(NCc1ccccc1)C(CCc1ccccc1)n1c(=O)c(-c2ccccc2)nc2ccccc21 (configuration not stated)	/	-71	/	.	/
C#CCOCCOCCOCCNc1nc(N2CCN(C(=O)CCCCCCCCCCNC(=O)[C@H]([C@@H](C)CC)n3cc(CCCCCN)nn3)CC2)nc(N2CCN(C(=O)CCCCCCCCCCNC(=O)[C@H](CO)n3cc(CCCCCN)nn3)CC2)n1	.	.	.	.	.
CN1CCN(c2nc(C#N)cc(-c3ccccc3)n2)CC1	.	-74	.	.	.
SMILES	IDH1 R132H inh	D3 antag	a7 integrin act	D3 ag	B2AR arrestin
CCc1c(C)sc2nc(C(C)C)nc(SCC(=O)N3CCc4ccccc4C3)c12	.	.	.	49.6	.
CC1CN(CCOc2ccccc2C(C)C)CC(C)O1 (configuration not stated)	.	-69	.	.	.
Cc1ccc(S(=O)(=O)Nc2ccccc2-c2ccccc2NS(=O)(=O)c2ccc(C)cc2)cc1	.	.	.	.	.
COc1ccc(S(=O)(=O)N(Cc2nc(-c3ccc(C)cc3)no2)C2CCCCC2)cc1	.	/	/	.	/
Cc1c(NC(=O)CSc2nnc(-c3ccncc3)o2)c(=O)n(-c2ccccc2)n1C	.	.	.	.	.
CCS(=O)(=O)c1ncc(Cl)c(C(=O)NCc2ccccc2)n1	/	/	/	.	/
COC(=O)c1ccccc1NC1=C/C(=N\S(=O)(=O)c2cccs2)c2ccccc2C1=O	.	-93	.	.	.
CN1CCN(NC(=O)CN2C(=O)/C(=C/c3c(Cl)cccc3Cl)SC2=S)CC1	.	.	.	.	.
COc1ccccc1CNc1nc(NC(C)C)nc2cc(-c3ccccc3)sc12	/	-63.9	/	.	/
CN(C(=O)COC(=O)c1ccc2c(c1)OCCO2)c1ccccc1	.	.	.	.	.
CC(C)c1nnc(NC(=O)c2nc(S(=O)(=O)Cc3ccc(F)cc3)ncc2Cl)s1	.	-61	.	.	.
CCc1cc2c(=O)[nH]c(-c3ccccn3)nc2s1	.	-68	.	.	?
COC(=O)c1cccc(NC(=O)CSc2nc(=O)cc(N)n2-c2ccccc2)c1	.	-50.7	.	.	.
CC1(C)S[C@@H]2[C@H](NC(=O)C(C(=O)O)c3ccsc3)C(=O)N2[C@H]1C(=O)O (some centres not stated)	/	/	/	.	/
CCCC1=NN(c2ccc([N+](=O)[O-])cc2)C(=O)/C1=C/N(C)C	.	.	.	.	.
COc1ccc(Cn2cc(C(=O)c3ccc(OC)cc3)c(=O)c3cc4c(cc32)OCCO4)cc1	.	/	/	.	/
COc1ccc(OC)c(-n2c3c(cc(-c4nc(-c5ccc(Cl)cc5)cs4)c2=O)C(=O)CC(C)(C)C3)c1	1.3µM	/	/	.	/
CCn1c(-c2cc(Br)cc(OC)c2O)nc2cc(S(=O)(=O)N(C)C)ccc21	.	.	.	37	.
Cc1cccc(Nc2nc(N)nc(CN3CCC(C(N)=O)CC3)n2)c1C	.	.	.	.	.
CCOC(=O)c1c(NC(C)=O)sc2c1CCN(Cc1ccccc1)C2	.	.	.	.	.
CC(=O)Nc1ccccc1-c1nc2ccccc2n(CC(=O)Nc2cccc(C(F)(F)F)c2)c1=O	.	/	/	.	/
CC(C)Cc1nn2c(=O)cc(CSCC(=O)Nc3ccccc3F)nc2s1	.	.	.	.	.
OCCO[C@@H]1[C@@H](O)[C@H](O)[C@@H](CO)O[C@@H]1O	/	/	/	.	/
CCOC(=O)C1CCN(C(=O)CSc2cc(=O)n(CC)c3ccccc23)CC1	.	-78.9	.	.	.
COc1ccc(CCNc2ncnc3c2cnn3-c2ccc(C)c(Cl)c2)cc1	.	/	/	30	/
CCN(CC)CCNC(=S)Nc1ccc(Cl)cc1	.	-51	.	.	.
CC1CCCCC1NC(=O)CCC(=O)N1CCOc2ccc(Cl)cc21 (configuration not stated)	.	-53	.	.	.
CCc1ccc(CN2CCN(C(=O)c3ccco3)CC2)cc1	.	.	.	69	.
COc1cccc(-n2cc(CNCc3c(C(=O)N(C)C)nc4ccc(Cl)cn34)cn2)c1	.	.	.	.	.
Cc1ccc(C(=O)CC(=O)c2cccc(F)c2)c(O)c1	.	-62	.	.	.
